Screens as filed in PubChem BioAssay.
Gli-Sufu block: blocks Gli-Sufu signaling in a luciferase reporter; Sufu-KO-LIGHT fibroblasts, Gli luciferase reporter luminescence; inhibition, % at 5 µM; 340,000 tested, 0.74% active; AID 588413;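 active means inhibition above about 55%, limit read from the data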;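 further: 0% = DMSO-treated cells and 100% = wells with medium but no cells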
TAG inh: inhibitors of triacylglycerol accumulation; H9c2 cells, Nile Red lipid (TAG) fluorescence; cells loaded with 200 µM oleic acid; inhibition, % at 12.5 µM; 230,000 tested, 0.66% active; AID 651582;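 active means pattern-corrected inhibition of lipid staining of at least 50% with the nuclear-stain viability signal not falling by more than 50%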;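 further: 0% = DMSO wells and 100% = triacsin C control wells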
697 NFkB inh: lowers PMA/ionomycin-induced NF-kB signal in 697 B cells | 697 B-cell NF-kB luciferase reporter, 16 h | inhibition, % at 4 µM | 330,000 tested, 0.33% active | AID 435022; in the data active means inhibition above about 35%
aSyn UTR inh: 5' untranslated region of α-synuclein, MLPCN primary screen | alpha-synuclein 5'UTR reporter, inhibitor activity | inhibition, % (tested at 7.5 µM) | 300,000 tested, 0.82% active | AID 1813; in the data active means inhibition above about 60%;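 further: H4 neuroglioblastoma cells stably carrying SNCA 5'UTR luciferase fusion; 0% = DMSO wells and 100% = positive control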
Shn3 inh set2: Schnurri-3 reporter inhibition in Clone20 osteoblasts | inhibition, % at 12.5 µM | Clone20 osteoblast Shn3 3'UTR firefly luciferase, 24 h | 360,000 tested, 0.52% active | AID 588674;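 active means mean inhibition of at least 75% with every replicate also reaching 75%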;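 further: 0% = median of neutral control wells and 100% = pilot-screen positive control compound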
Jurkat NFkB inh: lowers PMA/ionomycin-induced NF-kB signal in Jurkat cells | PMA/ionomycin-induced NF-kB luciferase reporter, luminescence | 330,000 tested, 0.53% active | inhibition, % at 4 µM; in the data active means inhibition above about 50%
Jurkat NFkB conf: lowers PMA/ionomycin-induced NF-kB signal in Jurkat cells; Jurkat NF-kB luciferase, 16 h; inhibition, % at 4 µM; shares compounds with Jurkat NFkB inh; AID 435020; 2,700 tested, 27% active;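 active means inhibition reaching about 45% at 4 µM in either replicate, limit read from the data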;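 further: plate controls were PMA/ionomycin stimulated DMSO wells for no effect and unstimulated DMSO wells for full effect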
* hit, by the source's call; / = no result given. Most compounds without a hit are left out; they make up all but 2.3% or so of the library.

SMILES	Gli-Sufu block	TAG inh	697 NFkB inh	aSyn UTR inh	Shn3 inh set2	Jurkat NFkB inh	Jurkat NFkB conf
S=C1Nc2ccccc2CS1	/	130	/	/	2	/	/
Oc1c(Br)cc(Br)cc1C=Nc1ccc2c(c1)OCO2	2	/	22	-66	-40	-2	/
C[C@@H](NC(=O)c1nc[nH]c1C(=O)OCc1ccccc1)c1ccccc1	0	/	16	/	5	11	/
N#Cc1c(NC(=O)C2CC(c3c(F)cccc3Cl)=NO2)sc2c1CCC2 (stereo not drawn)	-8	/	6	3	-34	-8	/
COc1cccc(CC2(CO)CCCN(Cc3cn[nH]c3-c3ccc(F)cc3)C2)c1 (stereo not drawn)	9	1	-8	0	7	-3	/
Cc1ccc(C=Nc2ccccc2C(N)=O)cc1	-10	/	-82	-109	-27	7	/
Cc1ccc(O)c(-c2cc(C(F)(F)C(F)F)[nH]n2)c1	-3	0	17	-48	14	44	/
Cc1sc2ncnc(N3CCC(C(=O)NNC(=O)COc4ccc(Cl)cc4)CC3)c2c1C	-15	-19	/	/	0	/	/
C=CCOC(=O)c1[nH]c2c(c1C)C(=O)CC(c1ccco1)C2 (stereo not drawn)	54	/	-15	69*	/	74*	50*
Cc1ccc(N(C)S(=O)(=O)c2ccc(-c3cc(C)no3)s2)cc1	-8	/	-47	-38	17	51*	20
COc1ccccc1/C=C/c1nc2ccccc2c(=O)o1	-64	2	/	-107	-60	/	/
COc1cccc(NC(=S)N2CCCN(Cc3ccc(F)cc3)C2)c1	-13	12	9	-6	-8	13	/
CCn1c(SCC(=O)Nc2nc(-c3ccccc3)cs2)nc2c1c(=O)n(C)c(=O)n2C	-2	/	-21	22	2	0	/
O=C(Cc1nnc(NC(=O)c2ccccc2)s1)N/N=C\c1ccc(O)c(O)c1	5	11	-16	-10	-12	-7	/
CCC(=O)N1CCc2cc(S(=O)(=O)NCCC(=O)N3CCN(Cc4ccccc4)CC3)ccc21	4	-27	21	9	9	1	/
Cc1c(C(=O)OCC(C)C)[nH]c2c1C(=O)CC(c1ccco1)C2 (stereo not drawn)	44	/	-29	70*	64	65*	6
Nc1ccc(-c2nc3cc(N)ccc3o2)cc1	-69	4	-134	-52	-33	-104	/
CCn1c(SCC(=O)N/N=C/c2ccc(C)s2)nc2ccccc21	-9	-13	-46	-53	2	53*	22
COc1ccc(NC(=O)CN(C)C(=O)CCc2ccccc2)cc1	0	/	9	-1	-6	6	/
CC1=C(C(=O)Nc2cccc(F)c2)C(c2ccsc2)C2=C(CC(C)(C)CC2=O)N1 (stereo not drawn)	14	47	-33	19	-26	50*	7
COc1cc(CCC(=O)Nc2nnc(C)s2)cc(OC)c1OC	-9	/	-36	-53	-11	52*	27
O=c1cc(-c2ccco2)oc2c1ccc1ccccc12	22	-8	-2	-31	18	-15	/
C/C(N)=C(/C#N)C(=O)COC(=O)c1cccc(O)c1	-10	2	4	-28	-4	-9	/
COc1cc(SC)ccc1C(=O)Nc1ccc(C)cc1	-120	-19	-194	-142	-124	-171	-112
CC(=O)Nc1nc2cc3c(cc2s1)OCO3	-58	-23	-65	-100	-55	-56	/
Clc1cccc(Cl)c1/C=N/Nc1c(Cl)cncc1Cl	-16	0	-35	-30	7	73*	49
CCOC(=O)Cc1n[nH]c(=O)c2ccccc12	-11	-15	15	11	-3	3	/
CCOC(=O)c1ccc(NC(=S)P(=O)(c2ccccc2)c2ccccc2)cc1	/	-7	/	/	-11	/	/
COc1ccc(OC)c(-c2nnc3n2N=C(c2ccc(OC)c(OC)c2)CS3)c1	47	/	-41	/	17	58*	44
